Consider 55 compounds from PubChem BioAssay.

The nature of this assay: sensitizers of A549 cells to miR-34 induction, primary screen, imaging, A549 dox-inducible miR-34, nuclei and caspase counts (AID 1347080). Note: test concentration not given here. The settings on record: A549 miR-34 inducible, Hoechst nuclei count, 48 h.
[1] abbreviates: stronger effect = lower value, cell number ratio, induced over uninduced.
Setting [2] is: measured here: relative caspase fold change +Dox/-Dox.
[3] abbreviates: measured here: total cells with miR-34 induction, stronger effect = lower value.
Where [4] appears, read: measured here: total cells without miR-34 induction.

The source made the active and inactive calls.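 Rule for the calls: active = compounds whose cell count with miR-34 switched on is under 0.7 times the count with it off; inactive = the rest.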

For `CC(Sc1nc2ccccc2[nH]1)C(=O)N/N=C/c1cc(Br)ccc1O` (stereo not given), the fold change runs as follows: under setting [1], 1.01 (inactive); under setting [2], 1.43. Moreover, the cell count under setting [3] is 6060 and the cell count under setting [4] was determined as 6010.
Consider `CCCCC/C=C/C=C1/C(=O)C[C@H](O)[C@@H]1C/C=C\CCCC(=O)O`, for which the fold change reads like this: under setting [1], 1.04 (inactive); under setting [2], 1.03. Besides, the cell count under setting [3] turned out to be 6090 and the cell count under setting [4] stood at 5880.
`C[C@]12CC[C@@H]3c4cc(O)c(O)cc4CC[C@H]3[C@@H]1CC[C@@H]2O`: the fold change is 0.847 (inactive) under setting [1] and 2.78 under setting [2]. The cell count is 5010 under setting [3] and 5920 under setting [4].
On to `CC/C=C\C/C=C\C/C=C\C/C=C\CCCCCCC(=O)OCC`, for which the fold change was 0.858 (inactive) under setting [1] and 2.1 under setting [2]. The cell count is, setting by setting: under setting [3], 5560; under setting [4], 6480.
As to `CCCCC[C@H](O)/C=C/[C@@H]1[C@@H](C/C=C\CCCC(=O)NCCO)[C@@H](O)C[C@H]1O`, the fold change by setting is: under setting [1], 0.899 (inactive); under setting [2], 1.5. Also, the cell count runs as follows: under setting [3], 5200; under setting [4], 5780.
For `O=C(O)c1c[nH]c2c(ccc3cccnc32)c1=O`, in that order: 0.93 (inactive), 0.866, 5740 and 6180.
For `CCCCC[C@H](O)/C=C/[C@H]1C2CC(CO2)[C@@H]1C/C=C/CCCC(=O)O` (stereo not given in full), the fold change is 1 (inactive) under setting [1] and 1.25 under setting [2]. Also, the cell count is 6110 under setting [3] and 6090 under setting [4].
For `CCCCC[C@H](O)/C=C/[C@H]1[C@H](O)CC(=O)[C@@H]1C/C=C\CCCC(=O)OC`, in that order: 0.938 (inactive), 1.71, 5670 and 6040.
For `CCCCCCCC/C=C\CCCCCCCC(=O)Nc1c(C(C)C)cccc1C(C)C`, in that order: 0.999 (inactive), 0.853, 5690 and 5700.
For `CCCCC/C=C\C/C=C\C/C=C\C/C=C\CCCC(=O)OCc1ccsc1`, in that order: 0.989 (inactive), 1.02, 6270 and 6340.
With `CCCCC(C)(C)[C@H](O)/C=C/[C@H]1CCC(=O)[C@@H]1C/C=C\CCCC(=O)O`, the fold change under setting [1] was 0.973 (inactive) and the fold change under setting [2] was found to be 1.01. Also, the cell count by setting is: under setting [3], 6270; under setting [4], 6450.
Consider `CC/C=C/C[C@H](O)/C=C/[C@H]1[C@H](O)CC(=O)[C@@H]1C/C=C\CCCC(=O)O`, for which the fold change runs as follows: under setting [1], 0.915 (inactive); under setting [2], 1.46. Also, the cell count is, setting by setting: under setting [3], 5700; under setting [4], 6230.
For `COc1cc([C@@H]2OC[C@@H](c3cc(OC)c(OC)c(OC)c3)O2)cc(OC)c1OC`, in that order: 0.96 (inactive), 0.869, 5040 and 5250.
For `CC(C)[C@H](O)C(=O)O`, in that order: 0.982 (inactive), 1.05, 5470 and 5570.
For the compound `O=C(O)CCC/C=C\C[C@H]1[C@@H](/C=C/[C@@H](O)CCc2ccccc2)[C@H](O)C[C@@H]1O`, the fold change is, setting by setting: under setting [1], 0.9 (inactive); under setting [2], 0.837. Further, the cell count turned out to be 5490 under setting [3] and 6100 under setting [4].
Consider `CCOC(=O)c1ccnc(C(=O)OCC)c1`, for which the fold change was 0.975 (inactive) under setting [1] and 0.9 under setting [2]. For the same compound, the cell count was determined as 5540 under setting [3] and 5690 under setting [4].
For `CCCCCCCC/C=C\CCCCCCCCOCCOP(=O)([O-])OCC[N+](C)(C)C`, in that order: 0.927 (inactive), 0.887, 5510 and 5950.
On to `C[Se]CC[C@H](N)C(=O)O`, for which the fold change runs as follows: under setting [1], 0.969 (inactive); under setting [2], 0.907. The cell count is, setting by setting: under setting [3], 8780; under setting [4], 9060.
For `CCCCCC(=O)CC[C@@H]1[C@@H](C/C=C\CCCC(=O)OC(C)C)[C@@H](O)C[C@H]1O`, in that order: 0.977 (inactive), 1.56, 6190 and 6330.
For `CCCCCCCCCCCCCCCCCCCCCC(=O)NCCS(=O)(=O)O`, in that order: 0.845 (inactive), 0.367, 5140 and 6090.
For `CCOC(=O)/C=C/[C@H](CC(C)C)NC(=O)[C@H](CO)NC(=O)[C@@H](NC(=O)c1cccc(O)c1C)C(C)C`, in that order: 0.61 (active), 0.781, 3640 and 5980.
`CCCCC[C@H](O)/C=C/[C@@H]1C(C/C=C\CCCCN(C)C)[C@@H](O)C[C@H]1O` (stereo not given in full): the fold change is, setting by setting: under setting [1], 0.95 (inactive); under setting [2], 1.02. Besides, the cell count under setting [3] turned out to be 5640 and the cell count under setting [4] was 5940.
For `O=C1O/C(=C/Br)CC[C@H]1c1cccc2ccccc12`, in that order: 1.14 (inactive), 0.781, 3970 and 3470.
For `NC(=O)CCC/C=C\C[C@@H]1[C@@H](/C=C/[C@@H](O)CCc2ccccc2)[C@H](O)C[C@@H]1O`, in that order: 0.961 (inactive), 1.58, 6210 and 6460.
For `C1CCC(NC(=NC2C3CC4CC(C3)CC2C4)N2CCOCC2)CC1` (stereo not given), in that order: 1.04 (inactive), 1.05, 5720 and 5520.
As to `CC/C=C\C/C=C\C/C=C\C/C=C\C/C=C\CCCC(=O)O[C@H](COCCCCCCCCCCCCCCCC)COP(=O)([O-])OCC[N+](C)(C)C`, the fold change was 0.886 (inactive) under setting [1] and 1.31 under setting [2]. Moreover, the cell count reads like this: under setting [3], 5330; under setting [4], 6010.
Turning to `CCCCC[C@H](O)/C=C/[C@@H]1[C@@H](C/C=C\CCCC(=O)OCC(O)CO)[C@@H](O)C[C@H]1O` (stereo not given in full), the fold change under setting [1] was 0.942 (inactive) and the fold change under setting [2] stood at 1.39. The cell count stood at 5810 under setting [3] and 6170 under setting [4].
For `CCCCCCCCCCCCCCCCOC[C@H](COP(=O)([O-])OCC[N+](C)(C)C)OC(=O)CCC`, the fold change reads like this: under setting [1], 0.868 (inactive); under setting [2], 0.912. Also, the cell count came to 5110 under setting [3] and 5890 under setting [4].
For `CCCCCCCC/C=C\CCCCCCCC(=O)N[C@H](CO)Cc1ccc(O)cc1`, in that order: 1.03 (inactive), 1.33, 6010 and 5860.
For `CCCCC[C@@H](O)/C=C/[C@H]1C(=O)C[C@H](O)[C@@H]1C/C=C\CCCC(=O)O`, in that order: 0.996 (inactive), 1.65, 6010 and 6040.
For `CCCCCC(=O)CC[C@@H]1[C@@H](CCCCCCC(=O)O)[C@@H](O)C[C@H]1O`, in that order: 0.953 (inactive), 1.23, 6140 and 6450.
`CCCCC[C@H](O)/C=C/[C@H]1[C@H](O)CC(=O)[C@@H]1C/C=C\CCCC(=O)NCCO`: the fold change under setting [1] is 1.16 (inactive) and the fold change under setting [2] is 1.44. Moreover, the cell count under setting [3] worked out at 6290 and the cell count under setting [4] was 5420.
Turning to `CCCCc1ccc(N=CNO)c(C)c1`, the fold change was 1.01 (inactive) under setting [1] and 0.762 under setting [2]. For the same compound, the cell count is, setting by setting: under setting [3], 6020; under setting [4], 5950.
For `C/C=C/C(=O)O[C@H](COCCCCCCCCCCCCCCCC)COP(=O)([O-])OCC[N+](C)(C)C`, in that order: 0.851 (inactive), 1.03, 4860 and 5710.
On to `CCCCC/C=C\C/C=C\C/C=C\C/C=C\CCCCN1C(=O)C=CC1=O`, for which the fold change under setting [1] was 0.86 (inactive) and the fold change under setting [2] turned out to be 0.663. In addition, the cell count was determined as 5540 under setting [3] and 6440 under setting [4].
For `OC[C@H]1O[C@H](O[C@H]2[C@H](O)[C@@H](O)[C@H](O)O[C@@H]2CO)[C@H](O)[C@@H](O)[C@@H]1O`, in that order: 0.99 (inactive), 0.551, 8780 and 8870.
For `CC(C)CCOc1ccc(NC(=S)Nc2ccc(OCCC(C)C)cc2)cc1`, in that order: 0.881 (inactive), 0.401, 4560 and 5170.
Turning to `c1ccc(C(OC2CCN(CCCc3nn[nH]n3)CC2)c2ccccc2)cc1`, the fold change by setting is: under setting [1], 0.935 (inactive); under setting [2], 1.12. Further, the cell count under setting [3] is 5840 and the cell count under setting [4] was 6240.
Regarding `CCCCCCCC/C=C/CCCCCCCC(=O)O`, the fold change under setting [1] was 1.1 (inactive) and the fold change under setting [2] was found to be 0.875. For the same compound, the cell count runs as follows: under setting [3], 6340; under setting [4], 5750.
For `CCCCCCCC(=O)CC[C@@H]1[C@@H](C/C=C\CCCC(=O)OC(C)C)[C@@H](O)C[C@H]1O`, in that order: 0.954 (inactive), 1.15, 5890 and 6180.
`CCC(C)[C@H]1O[C@]2(C=C[C@@H]1C)C[C@@H]1C[C@@H](C/C=C(\C)[C@@H](OC3C[C@H](OC)C(O[C@H]4C[C@H](OC)[C@@H](NC(C)=O)[C@H](C)O4)[C@H](C)O3)[C@@H](C)/C=C/C=C3\CO[C@@H]4[C@H](O)C(C)=C[C@@H](C(=O)O1)[C@]34O)O2` (stereo not given in full): the fold change by setting is: under setting [1], 1.03 (inactive); under setting [2], 0.79. Further, the cell count reads like this: under setting [3], 4370; under setting [4], 4250.
With `COc1ccc2c(c1)c(CC(=O)Nc1ccc(NC(C)=O)cc1)c(C)n2C(=O)c1ccc(Cl)cc1`, the fold change under setting [1] is 1.05 (inactive) and the fold change under setting [2] was 1.43. Also, the cell count is, setting by setting: under setting [3], 5880; under setting [4], 5610.
For `CCCCCCCCCCCC(=O)c1nc2ncccc2o1`, the fold change runs as follows: under setting [1], 0.934 (inactive); under setting [2], 1.01. Further, the cell count was 5110 under setting [3] and 5460 under setting [4].
Regarding `NCCCNCCCCN(CCCN)[N+]([O-])=NO`, the fold change was 1.02 (inactive) under setting [1] and 1.33 under setting [2]. Moreover, the cell count under setting [3] worked out at 5980 and the cell count under setting [4] turned out to be 5880.
For `CCCC/C=C\CCCCCCCC(=O)OC`, in that order: 1.02 (inactive), 0.704, 5700 and 5570.
For `CCCCCCCCCCCCC/C=C/[C@@H](O)[C@H](COP(=O)(O)O)NC(=O)CCCCCCC`, in that order: 1.01 (inactive), 0.912, 5610 and 5550.
Consider `CCCCCCCCCCCC(=O)O`, for which the fold change by setting is: under setting [1], 1.01 (inactive); under setting [2], 1.12. Further, the cell count reads like this: under setting [3], 5910; under setting [4], 5870.
For `O=c1[nH]cc(CO)c(=O)[nH]1`, in that order: 1.01 (inactive), 1.05, 5770 and 5720.
Regarding `CCCCCCCCCCCCCCCC(=O)NC(CO)CO`, the fold change under setting [1] was 0.966 (inactive) and the fold change under setting [2] was 0.974. The cell count under setting [3] turned out to be 5260 and the cell count under setting [4] was 5440.
For `OC1C[C@@H]2[C@@H](CC[C@@H](O)CCc3ccccc3)[C@H](O)C[C@@H]2O1` (stereo not given in full), in that order: 1.04 (inactive), 0.862, 6130 and 5890.
As to `O=C(O)CCC/C=C\C[C@@H]1[C@@H](/C=C/[C@H](O)CCc2ccccc2)[C@H](O)C[C@@H]1O`, the fold change by setting is: under setting [1], 0.915 (inactive); under setting [2], 1.56. In addition, the cell count under setting [3] is 5340 and the cell count under setting [4] amounted to 5830.
For `O=C(CCC/C=C\C[C@H]1C(=O)C[C@@H](O)[C@@H]1/C=C/[C@@H](O)CCc1ccccc1)NC(CO)CO`, in that order: 0.931 (inactive), 0.89, 5500 and 5910.
For `CCCCC[C@H](O)/C=C/[C@@H]1[C@@H](C/C=C\CCCCO)[C@@H](O)C[C@H]1O`, in that order: 0.871 (inactive), 1.35, 5490 and 6300.
For `CCCCCC(=O)/C=C/C=O`, the fold change is 1.01 (inactive) under setting [1] and 1.61 under setting [2]. Moreover, the cell count is, setting by setting: under setting [3], 5770; under setting [4], 5720.
In the case of `COc1cc(C[C@H]2COC(=O)[C@@H]2Cc2ccc(O)c(OC)c2)ccc1O`, the fold change under setting [1] is 0.981 (inactive) and the fold change under setting [2] was found to be 0.938. In addition, the cell count is 5500 under setting [3] and 5600 under setting [4].
